Most compounds without a hit are left out; they make up all but 6.9% or so of the library.
Cy5 interf NS3h – enhances or quenches Cy5 fluorescence in NS3h assay; Cy5-dT15 DNA with NS3h, fluorescence interference; actives lie on both sides; signal over control mean, under 1 quenches; fluorescence interference ratio at 100 µM; 16,000 tested, 6% active;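 active = compound fluorescence over control fluorescence at most 0.8, a quencher, or at least a set upper limit, an enhancer; inactive = ratio between 0.8 and the set upper limit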
HCV NS3h FP – hepatitis C NS3 helicase inhibition, primary screen; NS3h Cy5-dT15 DNA binding, fluorescence polarization; inhibition, % at 100 µM; 16,000 tested, 1.6% active;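 active = inhibition above the average over every tested compound plus 3 SD, cut at about 40% in these data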
Large screens that a line does not name were inactive.

COC(=O)c1ccc(C(=O)OC)c(NC(=O)Cc2ccccc2[N+](=O)[O-])c1	Cy5 interf NS3h 0.776
CC1C(c2ccccc2)NC(c2ccccc2)C(C)C1(O)c1ccccc1 (configuration not stated)	Cy5 interf NS3h 0.68
Cn1c(O)c(N=NC(N)=O)c2ccccc21	none
COc1cc(/C=c2\sc3nc4ccccc4n3c2=O)ccc1OS(=O)(=O)c1ccccc1[N+](=O)[O-]	Cy5 interf NS3h 1.22
O=C1S/C(=C/c2ccc(Cl)cc2Cl)C(=O)N1c1ccccc1	none
COC(=O)CN1C(=O)/C(=C/c2cc(OC)ccc2OC)SC1=S	none
CC(C)(C)C1=NN(C(=O)c2ccc([N+](=O)[O-])cc2)C(O)(C(F)(F)F)C1 (configuration not stated)	Cy5 interf NS3h 0.67
CCOC(=O)c1sc(NC(=O)c2cncc(Br)c2)nc1C	none
COc1ccccc1C(=O)O/N=C1\CCCc2c1ccc(OC)c2[N+](=O)[O-]	Cy5 interf NS3h 0.74
CCN(CC)C(=O)CN(c1ccc(Oc2ccccc2)cc1)S(C)(=O)=O	none
CCOc1ccc(NC(=O)/C=C/c2ccccc2)cc1	none
COc1cccc(NC(=O)c2cc(-c3ccccc3)nc3ccccc23)c1	none
COc1ccc(S(=O)(=O)Nc2ccc(Br)cc2C)cc1	none
O=C1NC(=S)S/C1=C/c1ccc(-c2ccc([N+](=O)[O-])cc2Br)o1	none
Cc1ccc(/C=C2/C=C(c3ccc(Br)cc3)OC2=O)o1	Cy5 interf NS3h 0.68
COc1ccccc1NC(=O)C(Cc1c[nH]c2ccccc12)NC(=O)Oc1ccccc1 (configuration not stated)	none
CCCCC(O)(CCCC)c1ccccc1O	none
CCN1C(=O)/C(=C\c2ccc(-c3ccc(C)c(Cl)c3)o2)SC1=S	none
Cc1ccc(C)c(NC(=O)c2ccc([N+](=O)[O-])cc2)c1	Cy5 interf NS3h 0.688
Cc1ccc(OCCOc2cccc(/C=C3/SC(=S)N(C)C3=O)c2)cc1C	none
O=C(Nc1ccc(Cl)cc1)c1cc2ccccc2cc1O	none
O=C(O)CCC(=O)Nc1ccc2nn(-c3ccccc3)nc2c1	none
COc1ccc(/C(N)=N\OC(=O)c2ccc(Br)cc2)cc1	none
COc1cc(C(=O)O)c(-n2c(C)ccc2C)cc1OC	Cy5 interf NS3h 1.4
COC(=O)c1ccc(C(=O)OC)c(NC(=O)c2c(Cl)cccc2Cl)c1	none
Cc1ccc(N2C(=O)NC(=O)/C(=C\c3ccc(OCc4cccc(C(=O)O)c4)cc3)C2=O)cc1	HCV NS3h FP 51.7
O=C(Nc1ccccc1C(=O)Nc1ccccn1)c1ccc([N+](=O)[O-])cc1	Cy5 interf NS3h 0.746
O=C(COc1cccc2ccccc12)NCCO	Cy5 interf NS3h 0.74
Cc1ccc(-c2ccc(/C=C3/SC(=S)NC3=O)o2)cc1Cl	Cy5 interf NS3h 0.768
O=c1/c(=C\c2ccc(F)cc2)sc2nc(-c3ccc(Cl)cc3Cl)nn12	none
COc1ccc(C(=O)CSc2nc3ccc([N+](=O)[O-])cc3[nH]2)cc1	Cy5 interf NS3h 0.662
CC(C)N(Cc1ccccc1)C(=O)CCCOc1ccc(Cl)cc1Cl	none
Cc1ccc(C2=C/C(=C/c3ccc(-c4ccc([N+](=O)[O-])cc4)o3)C(=O)O2)cc1	none
COc1ccc(-n2nc3cc(C)c(NC(=O)c4ccco4)cc3n2)cc1	none
Cc1ccccc1NC(=O)CSc1ccccc1	none
N#Cc1ccccc1N=C1C(=O)Nc2ccccc21	none
COC(=O)c1cc(C(=O)Nc2ccccc2C(N)=O)cc([N+](=O)[O-])c1	none
COc1ccc(/C(N)=N\OC(=O)c2cccc([N+](=O)[O-])c2C)cc1OC	none
CC(C)(C)C(=O)/C=C(/c1ccccc1)N1CCCCC1	none
O=C(c1nn2c(c1Br)NC(c1cccs1)CC2C(F)(F)F)N1CCOCC1 (configuration not stated)	none
COc1ccc(/C=C2\C(=O)ON=C2C)cc1	none
COc1ccc(-n2c(C)ccc2C)c(N)c1	none
C/C(=C1/SC(=S)NC1=O)c1ccc(C)cc1	none
CSc1ccc(S(=O)(=O)N(CC(=O)Nc2ccc(C)cc2)c2ccc(C)cc2)cc1	Cy5 interf NS3h 0.68
COC(=O)C1=C(C)NC(=S)N(C(C)=O)C1c1ccc(Cl)cc1 (configuration not stated)	none
O=C(Nc1cccc(Cl)c1)c1ccccc1Br	Cy5 interf NS3h 0.8
COc1cc(C(=O)Nc2c(C)cccc2C(C)C)c(Br)c(OC)c1OC	Cy5 interf NS3h 1.2
C=CCN1C(=O)/C(=C\c2ccc(OS(=O)(=O)c3ccccc3)c(OC)c2)SC1=S	none
O=C(COc1cccc2ccccc12)Nc1ccncc1	Cy5 interf NS3h 0.8

Assay outcomes (PubChem)
